Experimental findings from PubChem BioAssay AID778 (Sanford-Burnham Center for Chemical Genomics, 2007) are described below.

Out of some 96,000 compounds screened, about 20,000 (21%) were called active. Only a sample is shown. Values without a mark were called inactive.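 How the source made its calls: active means CYP2C19 inhibition above a set limit at 5 µM in the primary screen (cut at about 50% in these data); inactive means the rest.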

In general, inhibition refers to the relative decrease from the control value, in per cent.

For the test, the target named is Cytochrome P450 2C19 (Homo sapiens) (UniProt P33261). In words: blockers of cytochrome P450 2C19 activity – biochemical, luminescence, ADME assay, primary screen (AID 778).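 Further: plate controls were negative control wells for no effect and 2.5 mM tranylcypromine positive control for full effect.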 The following applies: CYP2C19 Supersomes, luciferin-H EGE luminescence, 30 min; at 5 µM; hits give high values.
Cytochrome P450 2C19 (Homo sapiens), sequence (P33261 whole entry, looked up): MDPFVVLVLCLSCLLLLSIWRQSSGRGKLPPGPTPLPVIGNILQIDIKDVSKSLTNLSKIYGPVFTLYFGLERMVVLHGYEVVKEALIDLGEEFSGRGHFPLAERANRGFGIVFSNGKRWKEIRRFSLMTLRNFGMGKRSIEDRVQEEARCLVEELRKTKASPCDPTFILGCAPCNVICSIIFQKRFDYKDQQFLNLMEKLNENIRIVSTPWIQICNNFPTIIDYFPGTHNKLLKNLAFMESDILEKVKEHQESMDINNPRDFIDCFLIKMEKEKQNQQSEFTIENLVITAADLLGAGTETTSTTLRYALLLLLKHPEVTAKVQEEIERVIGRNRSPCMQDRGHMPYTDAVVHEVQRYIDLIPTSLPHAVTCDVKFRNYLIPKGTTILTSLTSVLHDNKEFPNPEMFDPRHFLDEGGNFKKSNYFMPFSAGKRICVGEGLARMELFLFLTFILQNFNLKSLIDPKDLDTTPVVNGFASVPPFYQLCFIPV
Regarding `COc1cc2[nH]c(=S)n(Cc3ccc(C)o3)c(=O)c2cc1OC`, the inhibition is -7.9%.

On to `Cc1cccc(NC(=O)CSc2nnc(CCCCCNC(=O)OC(C)(C)C)o2)c1C`, for which the inhibition is 63.7% (active).

In the case of `CSC1=N/C(=C\c2ccc3c(c2)OCO3)C(=O)S1`, the inhibition is 0.4%.

On to `Cc1ccc(O)c(NC(=O)COc2cc(C)ccc2C)c1`, for which the inhibition was -2.7%.

Regarding `CCN(CC)S(=O)(=O)c1cccc(C(=O)Nc2ccccc2)c1`, the inhibition is 53.4% (active).

On to `CCCc1ccc(-c2csc(NC(=O)Cc3cccs3)n2)cc1`, for which the inhibition is 28%.

For the compound `Cc1[nH]c2ccc(S(N)(=O)=O)cc2c1C`, the inhibition was 13%.

As for `Cc1ccc(N(CC(=O)Nc2cc(C)cc(C)c2)S(=O)(=O)c2cccc3nonc23)cc1`, the inhibition was 14.2%.

`CC(NC(=O)COc1ccccc1)C(=O)NC1=NCCS1` (stereo unspecified): the inhibition was 10.5%.

As for `CSc1sc(C)cc1C1C(C#N)=C(N)N(c2cccnc2)C2=C1C(=O)CCC2` (stereo unspecified), the inhibition was 29.4%.

`Cc1nn(-c2ccccc2)c2c1C(=O)NC(=O)C(C)(C)C2`: the inhibition was 28%.

Consider `CC1=CC(=O)C=CC1(C)C(Cl)(Cl)Cl` (stereo unspecified), for which the inhibition was 9.4%.

Consider `Cc1nc2ccc(NC(=O)C(F)(F)F)cc2o1`, for which the inhibition was 19.3%.

`CCOC(=O)CSc1nncc2ccc(OC)c(OC)c12`: the inhibition was 11.3%.

With `CCOCC(=O)Nc1cc(OC)c(Cl)cc1OC`, the inhibition was 29.8%.

As to `Cc1ccc2oc(=O)c3cnn(CC(=O)N4CCCCCC4)c3c2c1`, the inhibition was -5.2%.

On to `CCOc1ccc(C(=O)NCCCN2CCCC2=O)cc1`, for which the inhibition is 15.8%.

On to `CC12CCC(C(=O)N3CCN(c4ncccn4)CC3)(c3nc4ccccc4nc31)C2(C)C` (stereo unspecified), for which the inhibition is 31.7%.

`CCOC(=O)CCP(=O)(O)C(O)(c1ccccc1)c1ccccc1`: the inhibition was -0.4%.

On to `CCOC(=O)N1CCC(Nc2c(NCCN3CCN(c4cccc(Cl)c4)CC3)c(=O)c2=O)CC1`, for which the inhibition is 2.4%.

In the case of `COc1ccc(C(=O)N2CCC(C(=O)Nc3cccc(C)c3)CC2)cc1OC`, the inhibition was -3.6%.

As for `O=C(C(c1ccccc1)c1ccccc1)N1CCN(CC(O)COc2ccccc2)CC1` (stereo unspecified), the inhibition was 41.9%.

In the case of `CC(=O)OC(C(=O)NC1CCCCC1)c1ccccc1` (stereo unspecified), the inhibition is 20.2%.

For `Cn1cnc([N+](=O)[O-])c1Sc1ccccc1`, the inhibition is 30.3%.

With `CCC(C)NC(=O)N[C@@H](CCSC)C(=O)O` (stereo partly specified), the inhibition was -1.9%.

Regarding `CN1C2CCC1/C(=C\c1ccccc1Cl)C(=O)/C2=C\c1ccccc1Cl`, the inhibition was -12.1%.

Turning to `S=C(NCc1ccc(Cl)cc1)NC12CC3CC(CC(C3)C1)C2`, the inhibition is 47.3%.

`Cc1cc(=O)oc2cc(OCC3CC(c4ccccc4Cl)=NO3)ccc12` (stereo unspecified): the inhibition was 50.8% (active).

With `C=CCN(c1ccc(C(N)=O)cc1)S(C)(=O)=O`, the inhibition is -3.9%.

On to `O=C(Oc1ccc([N+](=O)[O-])cc1)c1ccc2ccccc2n1`, for which the inhibition is 0%.

As for `O=C(Cc1ccccc1)N/N=C/c1ccc(Cl)cc1Cl`, the inhibition was 7.9%.

In the case of `CC(CN1CCOCC1)c1ccccc1` (stereo unspecified), the inhibition is 26.4%.

`c1ccc(CCc2nc(-c3ccncc3)no2)cc1`: the inhibition was 97.5% (active).

In the case of `COC(=O)Cn1nc(-c2ccccc2)c2cc(Cl)ccc21`, the inhibition is 21.2%.

Turning to `COc1ccc(Nc2oc(-c3ccccc3Cl)nc2C#N)cc1`, the inhibition was 1.2%.

For the compound `COC(=O)CN1C(C)=Nc2ccc(Br)cc2C1c1ccccc1` (stereo unspecified), the inhibition was 43.4%.

On to `Cc1cc(=O)[nH]c(SCc2cccc(F)c2)n1`, for which the inhibition was 7%.

Consider `Cc1cccc(N2C(=O)C3C(c4ccccc4)OC4(C(=O)c5ccccc5C4=O)C3C2=O)c1` (stereo unspecified), for which the inhibition is -10.6%.

With `O=C(CSc1ccc(/C=N/NC(=O)c2cccc(F)c2)o1)Nc1ccccc1`, the inhibition is 17.1%.

In the case of `S=C1NC(c2ccccc2)=NCN1c1ccc(Br)cc1`, the inhibition was 52.3% (active).

Consider `O=C(CCCCn1c(=O)[nH]c2ccccc2c1=O)NCc1ccc2c(c1)OCO2`, for which the inhibition was 28%.

For `CN(CC(=O)NC1CCCCC1)S(=O)(=O)c1cccc2cccnc12`, the inhibition was 57.6% (active).

In the case of `CN(CCO)Cc1csc2ccc(Br)cc12`, the inhibition was -8.9%.

In the case of `COc1ccccc1CSc1nc2ccccc2[nH]1`, the inhibition was 51.7% (active).

For `CCN(CC)Cc1cc(C(C)=O)ccc1O`, the inhibition was -2.4%.

As to `CCC(C)(C)n1nnnc1CN1CCN(c2nc3ccc(C)cc3cc2C#N)CC1`, the inhibition is 0.3%.

Regarding `COc1ccccc1Nc1ncnc2c1oc1ccccc12`, the inhibition is 30.1%.

`CC(NC(=O)CSc1nc2c(cc1C#N)CN(C)CC2)c1ccccc1` (stereo unspecified): the inhibition is 79.6% (active).

On to `COc1ccc(CNc2ccc3c(c2)CCC3)cc1OC`, for which the inhibition was 49.8%.

Take `N#C/C(=C/c1ccc(Cl)cc1)NC(=O)c1ccccc1`: the inhibition was 3.3%.

For the compound `CCS(=O)(=O)N1CCC(C(=O)N2CCN(c3ccccc3)CC2)CC1`, the inhibition was -1%.

As to `CCCc1nc2oc3c(OCC)ncnc3c2c2c1COC(C)(C)C2`, the inhibition is -9.9%.

Take `Cn1c(N)c(C(=O)COC(=O)C23CC4CC(CC(C4)C2)C3)c(=O)n(C)c1=O`: the inhibition was 13.1%.

Consider `COc1ccc(N2C(=O)CCC(C(=O)Nc3ccccn3)C2c2ccc(OC)c(OC)c2)cc1` (stereo unspecified), for which the inhibition is 28.2%.

On to `O=C(Cc1c(O)c2ccccc2[nH]c1=O)NCc1ccccc1`, for which the inhibition was 4.1%.

For `CCCc1[nH]nc2c1C(c1ccc(OC(=O)c3ccco3)cc1)C(C#N)=C(N)O2` (stereo unspecified), the inhibition was 43.8%.

For the compound `COc1ccc(-c2cc(C(F)(F)F)nc(NCc3cccnc3)n2)cc1`, the inhibition was 73.4% (active).

On to `CCC1(CC)NC(=O)N(CC(=O)OCC(=O)Nc2ccc(C(F)(F)F)cc2)C1=O`, for which the inhibition was -6.3%.

In the case of `C#CCN1CC(C)/C(=N/O)CC1C` (stereo unspecified), the inhibition is -17%.

In the case of `COc1ccccc1-n1nnnc1S(=O)(=O)Cc1ccc(Cl)cc1`, the inhibition is 58.4% (active).

On to `Cc1cc(=O)oc(C)c1C(=O)NCc1ccc(F)cc1`, for which the inhibition is 33.5%.

`CCCS(=O)(=O)N1CCCC(C(=O)NCCN2CCCCC2C)C1` (stereo unspecified): the inhibition is -13.4%.

Take `O=C(CN1CCN(c2ccccn2)CC1)NC1CCCCC1`: the inhibition is 6.6%.

Consider `CC(CNC(=O)c1ccc(Br)o1)NC(=O)c1ccc(Br)o1` (stereo unspecified), for which the inhibition is 10.7%.

As for `COc1ccccc1NC(=O)C1=C(C)Nc2ncnn2C1c1ccc(C)o1` (stereo unspecified), the inhibition was 8.6%.

Turning to `CCOc1ccc(OCC)c(-c2c(=O)n(OCc3ccc(Cl)cc3)c3ccccc3[n+]2[O-])c1`, the inhibition is 76.2% (active).

For `CC(C)(C)NC(=O)CN(Cc1cccs1)C(=O)CNS(=O)(=O)c1ccccc1`, the inhibition is 4.4%.

Turning to `Cc1cc(C(=O)OC(C)C(=O)Nc2cccc(S(=O)(=O)N3CCOCC3)c2)c(C)o1` (stereo unspecified), the inhibition is 96.4% (active).

Turning to `CCC(C)NC(=O)C1CCC(=O)N1Cc1ccc(C)cc1` (stereo unspecified), the inhibition is 28.1%.

Turning to `O=C(c1ccccc1)C(Cn1cncn1)C(Sc1ccccc1)c1ccccc1` (stereo unspecified), the inhibition is 99.3% (active).

For the compound `Cc1ccc2nc(NC3=NCN(CCc4ccccc4)CN3)nc(C)c2c1`, the inhibition was -14.5%.

Consider `c1ccc2c(-c3nn4nnnc4c4ccccc34)cccc2c1`, for which the inhibition was 78.9% (active).

In the case of `CCCC(=O)Nc1nnc(CC(=O)OCC)s1`, the inhibition was -0.3%.

As to `c1ccc(CCn2nnnc2CN2CCN(C3CCCC3)CC2)cc1`, the inhibition is -12%.

As for `O=C1c2ccccc2S(=O)(=O)N1CC(O)Cn1c2ccccc2c2ccccc21` (stereo unspecified), the inhibition was 73.4% (active).

On to `Cn1nc(C(F)(F)F)c(C(=O)Nc2cccc(C(F)(F)F)c2)c1SCc1ccc(Cl)cc1`, for which the inhibition is 87.4% (active).

For the compound `O=C(O)/C=C/C(=O)Nc1ccc(F)cc1F`, the inhibition is 5.3%.

Take `CCOC(=O)C1=C(CSc2nnnn2C)N(C)C(=O)NC1c1ccccc1` (stereo unspecified): the inhibition is 79.5% (active).

Take `O=C(Cc1cccc2ccccc12)Nc1ccc2oc(-c3ccccc3)nc2c1`: the inhibition was 5.7%.

On to `COc1cc(C(=S)N2CCOCC2)cc(OC)c1OC(=O)c1cc([N+](=O)[O-])cc([N+](=O)[O-])c1`, for which the inhibition was -1.3%.

In the case of `COc1ccc(CC(=O)Nc2nc3n(n2)C(c2ccccc2)CC(=O)N3)cc1OC` (stereo unspecified), the inhibition was -4.1%.

For `COc1ccc(NC(=O)COC(=O)Cn2c(C)nc3ccccc32)cc1OC`, the inhibition is -0.3%.

As to `COC(=O)c1ccccc1Sc1c(/C=N/OCc2ccc(Cl)cc2)c(C(F)(F)F)nn1C`, the inhibition was 72.6% (active).

On to `CCOC(=O)c1sc(N(Cc2ccccc2)C(=O)CN2C(=O)CN(C)C2=O)nc1C`, for which the inhibition is 14.5%.

For the compound `O=C(NCc1ccc(Cl)cc1)c1cc(=O)nc2sc(-c3ccccc3)nn12`, the inhibition is 4.6%.

Turning to `c1cc(-c2nn[nH]n2)ccc1CN1CCCCC1`, the inhibition is -11.4%.

As for `CC1(C)CC(=O)C2=C(C1)NCN(CCCN1CCOCC1)C2`, the inhibition was -0.8%.

Regarding `COC(=O)c1ccccc1NC(=O)CN(Cc1ccccc1)S(C)(=O)=O`, the inhibition was 17.1%.

Regarding `CCOc1cccc(-n2nnnc2-c2ccc(OC)cc2)c1`, the inhibition is 100% (active).

Turning to `COC(=O)c1ccc(COC(=O)c2c(C)nn(Cc3ccccc3Cl)c2Cl)o1`, the inhibition was 90.5% (active).

As to `C=CCSC1=C(C#N)C(c2cc(Br)c(O)c(OC)c2)CC(=O)N1` (stereo unspecified), the inhibition is 67.5% (active).

Regarding `CCOC(=O)N1CCN(C(=O)COc2ccc(Br)cc2)CC1`, the inhibition was 59.1% (active).

Regarding `CCCCC(=O)Nc1ccc(C(=O)NCCCn2ccnc2)cc1`, the inhibition is 37.9%.

With `CC1(C)C/C(=C(/C#N)C(N)=O)CCO1`, the inhibition is -16.7%.

Take `CN(C)c1cc(N)c2ccccc2n1` (tested in a mixture with another compound): the inhibition was -9.5%.

In the case of `Fc1ccc(CNc2nc3ccccc3n3nnnc23)cc1`, the inhibition is 6%.

`CC1=C(C(=O)Nc2ccc(Cl)cc2)C(c2ccco2)NC(=O)N1` (stereo unspecified): the inhibition was 18.4%.

As to `COc1ccc(-c2cc(C(F)(F)F)n3nc(C(=O)N4CCOCC4)c(Cl)c3n2)cc1`, the inhibition is -7.1%.

On to `O=C(Cn1nnc(-c2ccccc2)n1)NCc1ccccc1`, for which the inhibition is 45.4%.

Consider `CC(C)CNC(=S)NNC(=O)c1ccccc1OC(F)F`, for which the inhibition was 16.6%.

For the compound `COC(=O)Nc1ncc(CN2CCCCC2)s1`, the inhibition is -1.3%.
